Sampled rows, rich in hits. Any-hit rate of the full collection: about 1.7%.
DUSP3 inh: blocks human VHR1 dual specificity phosphatase; AID 1654; inhibition, % at 13.3 µM; P51452; recombinant VHR phosphatase, pNPP absorbance; hit rate 0.52% among 290,000; in the data active means inhibition above about 50%
Target sequence (P51452 whole entry, looked up): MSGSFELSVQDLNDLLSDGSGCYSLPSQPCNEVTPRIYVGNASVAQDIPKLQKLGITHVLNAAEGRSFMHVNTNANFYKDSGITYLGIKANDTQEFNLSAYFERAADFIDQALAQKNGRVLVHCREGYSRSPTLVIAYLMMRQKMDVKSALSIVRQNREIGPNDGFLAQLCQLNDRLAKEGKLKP
BJeLR lethal: BJeLR cell viability loss; inhibition, % (concentration not given with the values); hit rate 0.17% among 300,000; AID 1554; BJeLR (HRASV12) viability, CellTiter-Glo ATP luminescence, 48 h; in the data active means inhibition above about 50%
PfHsp40 rescue: restores yeast growth despite PfHsp40 toxicity; hit rate 0.68% among 340,000; growth rescue, % at 12.5 µM; S. cerevisiae expressing PfHsp40, growth rescue, ATP luminescence; in the data active means growth rescue above about 28%, passing the limit was not always enough;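 further: yeast W303a lacking pdr1 and pdr3 grown in galactose medium; growth measured after three days at 30 °C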
Vc quorum ag-1: inducers of Vibrio cholerae quorum light production without autoinducers | V. cholerae BH1578 lux reporter, luminescence, 6 h | activation, % at 18.7 µM | hit rate 0.16% among 350,000 | AID 588436; in the data active means activation mostly above about 9.7%, no sharp cut-off
3CLpro inhibitor: SARS-CoV 3CLpro protease inhibition; recombinant SARS-CoV 3CLpro, quenched FRET peptide cleavage; inhibition, % at 6 µM; hit rate 0.14% among 290,000; AID 1706; in the data active means inhibition above about 12%
MazF activator: MazEF (E. coli) toxin RNase activation; P0AE70; FAM/BHQ RNA-DNA oligo cleavage fluorescence, 5 h; activation, % at 20 µM; hit rate 0.32% among 350,000; in the data active means activation above about 50%
Target sequence (P0AE70 whole entry, looked up): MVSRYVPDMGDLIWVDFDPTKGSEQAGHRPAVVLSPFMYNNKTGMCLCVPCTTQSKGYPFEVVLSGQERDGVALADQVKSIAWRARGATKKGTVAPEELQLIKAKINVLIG
Vc quorum ag-2: quorum light induction in BH1578 reporter strain; shares compounds with Vc quorum ag-1; V. cholerae BH1578 lux reporter, luminescence, 6 h; activation, % at 50 µM; 620 tested, under 10 active; call rule not given here
HeLa 24h tox: kills HeLa cells within 24 hours. shares compounds with Vc quorum ag-1. HeLa viability, CellTiter-Glo ATP luminescence. activity change, negative = cytotoxicity, % at 35 µM. 25 tested, under 10 active. AID 624140;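 active means signal drop with fitted half-maximal concentration at or below twice the highest valid dose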
Hits are given with their value; . = inactive; / = not tested or not shown.

SMILES	DUSP3 inh	BJeLR lethal	PfHsp40 rescue	Vc quorum ag-1	3CLpro inhibitor	MazF activator	Vc quorum ag-2	others
Cc1cc(C)c(NC(=O)CN2CCN(C)CC2)c(C)c1	.	.	.	.	/	.	/
CCOc1ccc(OCCCC(=O)N(C)CC(=O)Nc2ccccc2Br)cc1	/	/	.	.	/	.	/
COc1ccc(C(=O)C[n+]2ccccc2/C=N/O)cc1	.	.	.	.	.	.	/
CC(O)(c1ccc(F)c(F)c1)c1nc(-c2ccc(F)c(Cl)c2)cs1 (configuration not stated)	/	/	/	.	/	/	/
CCCCn1nnnc1NCc1ccc(N2CCCC2)cc1	.	.	.	829	.	.	.
CN(C)CCCNC(=S)N(CCCO)Cc1cc2cc3c(cc2[nH]c1=O)OCO3	.	.	.	.	.	.	/
CCc1sc(N(C(=O)Cc2ccccc2)c2ccc(F)cc2)nc1-c1ccccc1	.	.	.	.	.	.	.
Cc1ccccc1OC1(C)CCN(Cc2ccc(-c3ccccn3)cc2)C1 (configuration not stated)	/	/	/	.	/	/	/
O=C(COC(=O)/C=C/c1cccc(F)c1)NC1CCCC1	/	/	.	.	/	.	.
COC(=O)c1ccccc1NC(=O)CCCOc1cc(=O)n(C)c2ccccc12	/	/	/	.	/	/	/
COc1cc(NC(=O)Cc2cccs2)ccc1-n1cnnn1	.	.	.	.	.	.	.
COc1ccc(OCC(=O)NC2CCCN(Cc3ccc(Cl)cc3)C2)cc1 (configuration not stated)	.	.	.	/	.	.	.
COc1cccc(C(=O)Nc2nc(-c3ccccc3)c(-c3ccccc3)o2)c1	.	.	.	.	.	.	/
CN(C1CCCCC1)S(=O)(=O)CCNC(=O)c1ccccc1	/	.	.	.	/	.	.
Oc1ccc(N=Nc2n[nH]c(-c3ccccc3)n2)cc1	.	.	.	.	.	.	/
CCOC(=O)c1c(-c2ccccc2)csc1NC(=O)c1nn(CC)cc1Br	.	.	.	.	.	.	.
CN(CC(=O)Nc1ccccc1Cl)C(=O)c1cccc(-n2cccc2)c1	/	.	.	.	/	.	.
Cc1cc(C)c2nc(SCC(=O)NCCN3C(=O)CSC3=O)cc(C)c2c1	.	.	.	.	.	.	/
Fc1ccc(NCc2cn3ccccc3n2)cc1	.	.	.	17	.	.	.
CC1CCN(S(=O)(=O)N2CCCC(C(=O)NCc3ccccc3Cl)C2)CC1 (configuration not stated)	.	.	.	.	.	.	/
C=CCn1c(COc2ccccc2)nnc1SCC(=O)N/N=C/c1ccc(C)cc1	.	.	.	.	.	.	/
O=C(Nc1nccs1)C(NS(=O)(=O)c1ccc(Br)s1)c1ccccc1 (configuration not stated)	.	.	.	25	.	.	.
Cc1cc(OCCOc2cccc3cccnc23)cc(C)c1Cl	.	.	.	.	.	.	/
Cc1ccccc1-n1nnnc1-c1ccccc1	.	.	.	.	.	.	.
COc1ccc(NC(=O)CSc2nc3ccccc3c(=O)n2CCCO)cn1	/	/	.	.	/	.	/
SMILES	DUSP3 inh	BJeLR lethal	PfHsp40 rescue	Vc quorum ag-1	3CLpro inhibitor	MazF activator	Vc quorum ag-2	others
CCC1(CC)NC(=O)N(CC(=O)OCC(=O)NC(=O)c2ccccc2OC)C1=O	/	.	.	.	/	.	.
COC(=O)Cc1c(C)c2ccc(OC(=O)c3ccccc3)cc2oc1=O	.	.	.	.	.	.	.
COc1cc(C2N(c3ccccn3)C(=O)C3CCCN32)cc(OC)c1OC (configuration not stated)	.	.	.	25.8	.	.	.
CCn1c(CC(=O)Nc2cccc(Cl)c2Cl)nnc1SCCOc1ccc(OC)cc1	.	.	.	/	.	.	.	HeLa 24h tox=.
CCOc1ccc(S(=O)(=O)N(CCO)CCO)cc1-c1nc2c(C(C)(C)C)nn(C)c2c(=O)[nH]1	.	.	.	.	.	.	.
O=C1[C@H]2[C@@H](c3ccc(C(F)(F)F)cc3)N[C@]3(CCCN(Cc4ccc(F)cc4)C3=O)[C@H]2C(=O)N1Cc1ccccc1	/	/	/	.	/	.	/
Cc1cc(C)c(NC(=O)COc2cccnc2[N+](=O)[O-])c(C)c1	/	/	.	.	/	.	/
CC1(C)NC(=O)N(CCOCCOc2ccc3ccccc3c2Br)C1=O	.	.	.	.	.	.	.
COc1ccccc1NC(=O)COc1ccc2c(c1)OCO2	.	.	.	105	.	.	.
COc1cc(C(C[N+](=O)[O-])c2c(N)n(C)c(=O)n(C)c2=O)ccc1O (configuration not stated)	.	.	.	.	.	.	/
COCCNC(=O)c1cnn2c1NC(c1ccco1)CC2C(F)(F)F (configuration not stated)	.	.	.	16.7	.	.	.
COc1ccc(-c2nnc3c4ccccc4c(C)nn23)cc1	.	.	.	.	.	.	.
CC(C)Oc1ccc(OCCCN2CCCCCC2)cc1	.	.	.	.	.	.	.
COc1ccc(CNC(=O)Cn2nc(C)n3cccc3c2=O)cc1	.	.	.	.	.	.	/
Cc1ccc(C2(COC(=O)C(C)C)CO2)c(OC(=O)C(C)C)c1 (configuration not stated)	.	.	.	.	/	.	/
COCCNc1nc2c(c(=O)n(Cc3ccc(OC)cc3)c(=O)n2C)n1C	.	.	.	.	.	.	.
CC1CC(C)CN(S(=O)(=O)c2ccc(C(=O)Nc3nnc(-c4cccs4)o3)cc2)C1 (configuration not stated)	.	.	.	.	.	.	/
Cc1ccc(C)c(NC(=O)CN(C)C(=O)CCN2C(=O)c3ccccc3C2=O)c1	.	.	.	25	.	.	.
COc1ccc(C(CNC(=O)c2ccc(-c3cccc(C(F)(F)F)c3)o2)N2CCOCC2)cc1 (configuration not stated)	/	.	.	.	/	.	.
Cc1ccc(S(=O)(=O)N2CCN(CCOc3cccc(C)c3)CC2)cc1	/	/	.	.	/	.	/
CN(c1ccccc1)S(=O)(=O)c1cccc(NC(=O)C2CCCO2)c1 (configuration not stated)	/	/	.	.	/	.	/
COc1cccc(NC(=O)CN(C)C(=O)c2ccccc2-c2nc3ccccc3s2)c1	/	.	.	.	/	.	/
COc1ccc(C2(c3ccc(OC)cc3)NC(=O)N(CC(=O)N(C)C3CCC(C)CC3)C2=O)cc1 (configuration not stated)	/	/	.	.	/	.	/
COc1ccc(-n2c(C)cc(C)c(C(C)=O)c2=S)cc1	.	.	.	.	.	.	/
COc1cc(C(C)=O)ccc1OCC(=O)Nc1cc(Cl)ccc1-n1cncn1	/	/	.	.	/	.	.
O=C(NCc1ccco1)c1cc2n(n1)C(C(F)(F)F)CC(c1ccc(Cl)c(Cl)c1)N2 (configuration not stated)	.	.	.	.	.	.	.
CCc1ccc(/C=N/NC(=O)c2cc(-c3ccncc3)nc3ccccc23)s1	.	.	.	.	.	.	/

Bioassay records deposited in PubChem BioAssay by several laboratories.
